Assay results reported in PubChem BioAssay (NCATS).
Results filed as inconclusive are left out. Where a call stands in place of a potency, no number is given. Calls of active or inactive are those of the source. Calls follow the shape of the dose curve; as a rule, active = well fitted inhibition curve with a large enough effect; inconclusive = small, poorly fitted or top-dose-only effect; inactive = no such curve, though single readings can be large or run the other way.

What was measured:
[1] = tested on: Zika virus NS2B-NS3 protease (unlinked complex); assay: Primary screen GU Rhodamine qHTS for Zika virus inhibitors: Unlinked NS2B-NS3 protease assay (AID 1347159); also: nearly all actives have a fitted effect of over 60% in size
How it was run: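 A qHTS format was used, with compound concentrations ranging up to 114 microM. Each compound was preincubated with 25 nM NS2B-NS3 protease, and the substrate was then added at 1.5 microM. Curves were fitted with a 4-parameter Hill model.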

[2] = tested on: Zika virus NS2B-NS3 protease (linked construct); assay: Primary screen NINDS Rhodamine qHTS for Zika virus inhibitors (AID 1347160); also: nearly all actives have a fitted effect of over 55% in size
How it was run: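 Kinetic fluorescence (Ex 480 nm, Em 540 nm) over 15 min with 1.5 microM Rhodamine110 peptide and 25 nM linked protease.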

Q: For CCCn1cnc2c(NCc3ccccc3)nc(N[C@H](CC)CO)nc21, which Potency [1] is on record?
A: Its Potency is “inactive”.

Q: And the Potency [2]?
A: The Potency was “inactive”.

Q: How did the Potency [1] turn out when CC1CCC2(NC1)OC1C(=O)C3C4CCC5CC(O[C@@H]6O[C@H](CO)[C@@H](O)[C@H](O)[C@H]6O[C@@H]6O[C@@H](C)[C@H](O)[C@@H](O)[C@H]6O)CCC5(C)C4CCC3(C)C1C2C (some centres undefined) was run?
A: The Potency was “inactive”.

Q: What about the Potency [2] of the same compound?
A: Its Potency is “inactive”.

Q: For COc1cc(C2Oc3c(O)cc(CCCO)cc3C2CO)ccc1O[C@H]1O[C@H](C)[C@@H](O)[C@H](O)[C@@H]1O (some centres undefined), which Potency [1] is on record?
A: The Potency was “inactive”.

Q: And the Potency [2]?
A: Its Potency is “inactive”.

Q: C=CCc1ccc(O[C@@H]2O[C@H](CO[C@@H]3O[C@H](CO)[C@@H](O)[C@H](O)[C@H]3O)[C@@H](O)[C@H](O)[C@H]2O)c(O)c1 was tested. Which Potency [1] did it give?
A: The Potency was “inactive”.

Q: What about the Potency [2] of the same compound?
A: Its Potency is “inactive”.

Q: How did the Potency [1] turn out when C=C(C)C(C)C1OC23CC4(CO2)C(CCC2C5(C)CCC(OC6OCC(O)C(OC7OC(CO)C(O)C(OC8OCC(O)C(O)C8O)C7O)C6OC6OC(CO)C(O)C6O)C(C)(C)C5CCC24C)C3C(C)(O)C1OC(C)=O (centres undefined) was run?
A: Its Potency is “inactive”.

Q: What about the Potency [2] of the same compound?
A: Its Potency is “inactive”.

Q: CC1(CCC(=O)O)C(=O)C=CC23CC4CC(OC4(C)C2O)C13 (centres undefined) was tested. Which Potency [1] did it give?
A: The Potency was “inactive”.

Q: What about the Potency [2] of the same compound?
A: Its Potency is “inactive”.

Q: Which results are given for COC(=O)[C@H](CC1C=NC=N1)NCC12CC3CC(CC(C3)C1)C2 (some centres undefined)?
A: Potency [1]: inactive; Potency [2]: inactive
